{"source": "PubChem BioAssay AID463173", "about": "(ICCB-Longwood Screening Facility, Harvard Medical School, 2010)", "note": "Screen size: about 52,000 compounds; about 4,300 (8.3%) were called active. For the sample, actives were picked, then their nearest neighbours and some compounds at random. A number with no mark means an inactive call. Rule as the data show it: active = survival mostly below about 52% (no sharp cut-off); inactive = mostly above about 56%."}
{"system": "DeltatarO mutant", "assay": "S. aureus survival, RN4220 and DeltatarO strains – OD600, teichoic acid synthesis inhibitors, primary screen (AID 463173)", "settings": "S. aureus RN4220 wild type/DeltatarO growth, OD600, 18 h, active compounds read low, screened at 18.75 µg/mL (by protocol)"}
{"smiles": "Cc1ccc(CNc2nc(-c3ccco3)nn2C(=O)c2ccccc2[N+](=O)[O-])cc1", "survival": "111%"}
{"smiles": "Cc1cccc(Nc2nc3nonc3nc2Nc2cccc(C)c2C)c1C", "survival": "66%"}
{"smiles": "CCOC(=O)c1cnc2cc(-c3ccc(OCC)cc3)nn2c1-c1ccccc1", "survival": "68%"}
{"smiles": "Nc1c(S(=O)(=O)Cc2ccccc2)sc2nc3c(cc12)CCCC3", "survival": "49%"}
{"smiles": "Cc1nc2ccccn2c(=O)c1NC(=O)c1ccccc1Cl", "survival": "131%"}
{"smiles": "Cc1nc2ccccc2n1CC(O)COc1ccc(C(=O)O)cc1", "note": "(stereo unspecified)", "survival": "46% (active)"}
{"smiles": "COc1ccccc1C(=O)Nc1nnc(S(=O)(=O)N(C)c2ccc(Cl)cc2)s1", "survival": "95%"}
{"smiles": "CCCCn1c(=O)c2oc3ccccc3c2n(Cc2ccccc2C)c1=O", "survival": "55%"}
{"smiles": "CCOc1ccccc1CNC(=O)CCn1c(=O)c2cccn2c2ccc(F)cc21", "survival": "46%"}
{"smiles": "COc1ccc2nc(NC(=O)c3cc(=O)c4ccccc4o3)sc2c1", "survival": "50%"}
{"smiles": "Cc1nnc(NCc2ccccc2)c2c1nnn2Cc1ccccc1Cl", "survival": "92%"}
{"smiles": "CCc1ccccc1NS(=O)(=O)c1ccc2[nH]cc(C(=O)NC3CCCC3)c(=O)c2c1", "survival": "33% (active)"}
{"smiles": "COc1ccc(NC(=O)Cn2cc(C(=O)c3ccc(C)c(C)c3)c(=O)c3cc(OC)ccc32)cc1", "survival": "72%"}
{"smiles": "O=C(NC1CCCCCC1)C1CCN(C(=O)N2CCOc3ccc(Cl)cc32)CC1", "survival": "46% (active)"}
{"smiles": "COC(=O)c1ccc(Cn2nnc3sc4c(c3c2=O)CCC(C)C4)cc1", "note": "(stereo unspecified)", "survival": "79%"}
{"smiles": "O=C(CCn1c(=O)c2cccn2c2ccc(F)cc21)NCc1ccccc1F", "survival": "45% (active)"}
{"smiles": "CCCCNc1ccc(-c2nc(-c3ccccn3)no2)cc1[N+](=O)[O-]", "survival": "46% (active)"}
{"smiles": "O=C(Cc1csc2ccccc12)NCc1ccc(F)cc1", "survival": "71%"}
{"smiles": "Cc1ccc(Cl)cc1N1CCN(S(=O)(=O)c2ccc3[nH]c4c(c3c2)CCCC4)CC1", "survival": "72%"}
{"smiles": "COc1cccc(N2CCN(C(=O)c3cc4c(s3)-c3ccccc3OC4)CC2)c1", "survival": "98%"}
{"smiles": "O=C(Cc1ccc(F)cc1)N1CCC(c2nc3c(nnn3Cc3ccc(Cl)cc3)c(=O)[nH]2)CC1", "survival": "27% (active)"}
{"smiles": "Cc1ccc(Cl)cc1NC(=O)Cn1c(=O)n(CCC(=O)NCc2ccc3c(c2)OCO3)c(=O)c2sccc21", "survival": "79% (active)"}
{"smiles": "CC(=O)N1CCc2c(sc3c2c(=O)n(-c2ccccc2Cl)c(=O)n3Cc2cccc(C)c2)C1", "survival": "74%"}
{"smiles": "COc1ccc(CCC(=O)NCc2ccc3c(c2)CCN3C(=O)c2ccc(Cl)cc2)cc1", "survival": "89%"}
{"smiles": "COc1cc(NC(=O)c2noc3c2CC(C)CC3)c(OC)cc1Cl", "note": "(stereo unspecified)", "survival": "69%"}
{"smiles": "CCc1ccc(C2c3c(oc4ccc(F)cc4c3=O)C(=O)N2CCc2ccc(OC)cc2)cc1", "note": "(stereo unspecified)", "survival": "94%"}
{"smiles": "COC(=O)c1cc2oc(C)cc2n1Cc1ccc(C)cc1", "survival": "69%"}
{"smiles": "Cc1cc(C)c(O)c(N)c1", "survival": "39% (active)"}
{"smiles": "Cc1ccc(S(=O)(=O)NCCc2cn3ccsc3n2)cc1", "survival": "64%"}
{"smiles": "Cc1ccccc1NC(=O)CSC1=Nc2ccccc2C2=NC(CCC(=O)NCc3ccccc3)C(=O)N12", "note": "(stereo unspecified)", "survival": "89%"}
{"smiles": "COc1ccc(Cl)cc1NC(=O)Cn1ncc2c3ccccc3n(C)c2c1=O", "survival": "135%"}
{"smiles": "Nc1c(C(=O)Nc2cccc(F)c2)sc2nc(-c3cccs3)ccc12", "survival": "69%"}
{"smiles": "Cc1ccc2nc(SCc3nc(-c4ccc(Cl)cc4)no3)[nH]c2c1", "survival": "28% (active)"}
{"smiles": "CCOc1ccc(N(c2nc(-c3ccc(OC)c(OC)c3)no2)c2nc(-c3ccc(OC)c(OC)c3)no2)cc1", "survival": "73%"}
{"smiles": "Cn1c(C(=O)Nc2cccc(C(F)(F)F)c2)cc2c(=O)n3ccccc3nc21", "survival": "98%"}
{"smiles": "COc1ccc2oc(=O)c(C(=O)NCCc3c(C)[nH]c4ccc(Br)cc34)cc2c1", "survival": "45%"}
{"smiles": "CCC(=O)OC1CSc2nc3ccccc3n2C1", "note": "(stereo unspecified)", "survival": "76%"}
{"smiles": "Cc1ccc(-n2c3c(cc(-c4nc(-c5ccc(Cl)cc5)cs4)c2=O)C(=O)CC(C)(C)C3)cc1", "survival": "79%"}
{"smiles": "Cc1ccc(C)c(N(C)C(=O)Cc2c(C(=O)O)[nH]c3ccc(Cl)cc23)c1", "survival": "40% (active)"}
{"smiles": "CCOC(=O)c1ccc(NC(=O)CC2Nc3cccc4cccc(c34)NC2=O)cc1", "note": "(stereo unspecified)", "survival": "28% (active)"}
{"smiles": "Cn1nnc2c(NCc3ccc(Cl)cc3)ncnc21", "survival": "81%"}
{"smiles": "Cc1ccc(NC(=O)c2nc(S(C)(=O)=O)ncc2N(Cc2cccc(F)c2)Cc2ccco2)cc1C", "survival": "45%"}
{"smiles": "CC1CCN(S(=O)(=O)c2ccc3c(c2)N(CC(=O)NCCc2ccc(Cl)cc2)C(=O)CO3)CC1", "survival": "87%"}
{"smiles": "Cc1ccc(-c2nc(NC(=O)CSc3cc(C)c4ccccc4n3)ns2)cc1", "survival": "65%"}
{"smiles": "CCOC(=O)c1oc2ccc(S(=O)(=O)n3nc(-c4cc(OC)c(OC)c(OC)c4)cc3N)cc2c1C", "survival": "73%"}
{"smiles": "Cc1ccc(NC(=O)N2CC3CCCN3c3ccccc32)cc1Cl", "note": "(stereo unspecified)", "survival": "62%"}
{"smiles": "COc1ccc(Cl)cc1NC(=O)CSc1nc(-c2ccco2)cc(C(F)(F)F)n1", "survival": "31% (active)"}
{"smiles": "CC(C)c1ccc(-c2nnn(CC(=O)OC3CCCCC3)n2)cc1", "survival": "87%"}
{"smiles": "CCCCN(CC)CCNC(=O)CN1C(=O)COc2ccc(S(=O)(=O)N3CCOCC3)cc21", "survival": "86%"}
{"smiles": "Cc1ccc(NC(=O)c2oc3ccccc3c2NC(=O)c2ccccc2C)cc1", "survival": "79%"}
{"smiles": "Cc1ccc(/C=C/c2onc(C)c2S(=O)(=O)N2CCC(C(=O)Nc3ccccc3C(F)(F)F)CC2)cc1", "survival": "75%"}
{"smiles": "CCOC(=O)c1cnc2ccc(OCC)cc2c1N1CCN(c2cccc(Cl)c2)CC1", "survival": "3% (active)"}
{"smiles": "COc1ccccc1/C=C/c1nc(C#N)c(NCc2ccccc2)o1", "survival": "83%"}
{"smiles": "COc1ccc(-c2cn3c(n2)sc2cc(C(=O)NC4CCCCCC4)ccc23)cc1", "survival": "73%"}
{"smiles": "CNc1nc(OCC#N)nc(N2CCCCC2)n1", "survival": "110%"}
{"smiles": "CCOc1ccccc1Nc1sc(C(=O)c2ccccc2)c(N)c1S(=O)(=O)c1ccc(C)cc1", "survival": "92%"}
{"smiles": "CCN(CC)CCn1c(-c2ccccc2)csc1=Nc1ccccc1", "survival": "42% (active)"}
{"smiles": "CC(=O)Nc1nc(SCc2ccccc2Cl)n[nH]1", "survival": "91%"}
{"smiles": "COc1ccc(Cn2c(CCC(=O)NCc3ccc(Cl)cc3)nc3cccnc32)cc1", "survival": "112%"}
{"smiles": "O=C(CC1(O)C(=O)N(Cc2ccccc2)c2ccc(Br)cc21)c1ccccc1", "note": "(stereo unspecified)", "survival": "99%"}
{"smiles": "CCc1ccc(N(CC)C(=O)Cn2nc(Cc3cccnc3)c3ccccc3c2=O)cc1", "survival": "81%"}
{"smiles": "O=S(=O)(NCc1csc(-c2ccccc2)n1)c1cccc(F)c1", "survival": "79%"}
{"smiles": "Cc1ccc(NC(=O)c2c(C)nn(-c3ccccc3)c2-n2cccc2)c(Cl)c1", "survival": "79%"}
{"smiles": "COc1ccc(O)c(-c2cn[nH]c2-c2cccs2)c1", "survival": "89%"}
{"smiles": "COc1ccc(CC(=O)NCc2nc3cccnc3n2Cc2ccc(C)cc2)cc1", "survival": "92%"}
{"smiles": "COc1ccc(/C=C(\\NC(=O)c2ccccc2)C(=O)NC2CCCCC2)cc1", "survival": "86%"}
{"smiles": "CC1CCC(NC(=O)c2ccc3c(c2)N(Cc2cccc(Cl)c2)C(=O)c2ccccc2S3=O)CC1", "note": "(stereo unspecified)", "survival": "25% (active)"}
{"smiles": "Cc1nc(SC(C)C(=O)Nc2ccccc2Cl)cc(-c2ccccc2)n1", "note": "(stereo unspecified)", "survival": "61%"}
{"smiles": "COc1ccc(NC(=O)Cn2c(=O)n(-c3ccc(CC(=O)NCC4CCCO4)cc3)c(=O)c3ccccc32)c(OC)c1", "note": "(stereo unspecified)", "survival": "102%"}
{"smiles": "CCCCOc1ccc(CNC(=O)CCCN2C(=O)CSc3c2c(C)nn3-c2ccccc2)cc1", "survival": "72%"}
{"smiles": "CCCNC(=O)c1cc2nc(-c3ccc(Br)cc3)cc(C(F)(F)F)n2n1", "survival": "51% (active)"}
{"smiles": "COc1ccc(OC)c(NC(=O)CSC2=Nc3ccccc3C3=NC(CC(=O)NCc4ccc5c(c4)OCO5)C(=O)N23)c1", "note": "(stereo unspecified)", "survival": "80%"}
{"smiles": "CCOC(=O)c1c(NC(=O)c2cc(C(C)C)on2)sc(C(C)=O)c1C", "survival": "123%"}
{"smiles": "Cc1nc2cccnc2n1-c1cccc(C(=O)NCCc2ccc(S(N)(=O)=O)cc2)c1", "survival": "85%"}
{"smiles": "CCOC(=O)Cn1c(=O)oc2cc(S(=O)(=O)N3CCN(c4cccc(Cl)c4)CC3)ccc21", "survival": "65%"}
{"smiles": "CCc1cccc(NC(=O)C(Cc2ccccc2)n2cccc2)c1", "note": "(stereo unspecified)", "survival": "18% (active)"}
{"smiles": "CN(C)c1ccc(CNC(=O)c2sc3ncccc3c2-n2cccc2)cc1", "survival": "102%"}
{"smiles": "CCN(Cc1ccccc1)C(=O)CN1C(=O)COc2ccc(S(=O)(=O)NC3CCCC3)cc21", "survival": "78%"}
{"smiles": "Nc1nnc(CC(=O)N2CCCC2)s1", "survival": "99%"}
{"smiles": "COc1cccc(CNC(=O)C2CCCN(S(=O)(=O)N(C)c3ccc(F)cc3)C2)c1OC", "note": "(stereo unspecified)", "survival": "87%"}
{"smiles": "Cc1ccc(Cc2c(C)nc3c(-c4ccccc4)c(C)[nH]n3c2=O)cc1", "survival": "0% (active)"}
{"smiles": "CC(C)c1cc(-c2nc(-c3ccc(Br)cc3)no2)n[nH]1", "survival": "95%"}
{"smiles": "CN(C1CCCCC1)C(c1ccc(F)cc1)c1nnnn1C1CCCCC1", "note": "(stereo unspecified)", "survival": "83%"}
{"smiles": "CC(C)CC(=O)Nc1nnc(S(=O)(=O)N2CCCCCC2)s1", "survival": "109%"}
{"smiles": "CCc1cnc2c(c1SC(C(C)=O)C(=O)N(C)C)c(=O)n(C)c(=O)n2C", "note": "(stereo unspecified)", "survival": "95%"}
{"smiles": "Cc1ccccc1NS(=O)(=O)c1nnc(NC(=O)c2ccco2)s1", "survival": "88%"}
{"smiles": "O=C(CSc1nnc(-c2ccc([N+](=O)[O-])cc2)o1)Nc1ccccc1", "survival": "81%"}
{"smiles": "Cc1ccc(CNC(=O)C(C)n2ccc3cc(S(=O)(=O)N4CCCC4)ccc32)cc1", "note": "(stereo unspecified)", "survival": "102%"}
{"smiles": "CCOC(=O)C1(C)C=C(Nc2cccc(C)c2)C(=O)N1c1ccccc1", "note": "(stereo unspecified)", "survival": "15% (active)"}
{"smiles": "O=C(NC1CCN(C(=O)NC2CCCCC2)CC1)c1ccc(F)cc1", "survival": "85%"}
{"smiles": "COc1ccc(C2CC(=O)c3cc(-c4nc(-c5ccc(Cl)cc5)cs4)c(=O)[nH]c3C2)cc1", "note": "(stereo unspecified)", "survival": "167%"}
